RXFP1 antagonist – blocks the human relaxin receptor RXFP1 | Q9HBX9 | HEK293-RXFP1, relaxin-stimulated cAMP HTRF, 30 min; stronger effect = lower value | activity change, negative = inhibition, % at 57.5 µM | 0.59% of 350,000 active | AID 1259400;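 active means activity change of -60% or lower, but not beyond a set lower limit; inconclusive means change between -60% and -40%, or beyond the set limit; inactive means change above -40%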
Target sequence (Q9HBX9 whole entry, looked up): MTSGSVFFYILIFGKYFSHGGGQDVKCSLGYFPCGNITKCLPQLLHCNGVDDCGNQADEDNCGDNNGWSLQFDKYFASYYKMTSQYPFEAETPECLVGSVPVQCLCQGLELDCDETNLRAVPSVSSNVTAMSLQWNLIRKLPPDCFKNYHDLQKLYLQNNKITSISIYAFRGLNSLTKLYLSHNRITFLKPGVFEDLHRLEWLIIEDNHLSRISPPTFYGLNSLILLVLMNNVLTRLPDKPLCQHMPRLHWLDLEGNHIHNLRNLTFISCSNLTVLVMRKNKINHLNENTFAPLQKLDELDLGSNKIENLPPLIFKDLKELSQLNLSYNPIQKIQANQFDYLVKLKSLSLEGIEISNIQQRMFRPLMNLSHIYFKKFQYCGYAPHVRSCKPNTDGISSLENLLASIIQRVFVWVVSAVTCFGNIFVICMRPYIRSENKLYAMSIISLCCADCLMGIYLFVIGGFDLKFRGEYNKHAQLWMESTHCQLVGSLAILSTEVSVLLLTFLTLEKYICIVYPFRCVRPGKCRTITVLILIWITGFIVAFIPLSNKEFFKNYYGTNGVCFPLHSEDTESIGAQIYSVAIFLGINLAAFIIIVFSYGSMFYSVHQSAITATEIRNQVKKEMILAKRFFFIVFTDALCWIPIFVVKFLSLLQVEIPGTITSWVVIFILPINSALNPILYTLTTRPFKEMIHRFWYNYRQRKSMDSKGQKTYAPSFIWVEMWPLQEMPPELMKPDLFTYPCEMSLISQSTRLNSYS
Giardia killer – kills Giardia lamblia; Giardia lamblia trophozoite viability; 0.15% of 340,000 active; activity change, % at 7.66 µM, hits read low; in the data active means activity change below about -80%; inconclusive means between about -30% and that limit;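 further: parasites exposed to compound for two days anaerobically before the ATP read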
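ATP-content bioluminescence gauges trophozoite survival. Cells (100/well) receive compound and incubate anaerobically for 48 hrs at 37 deg C; detection reagent follows for 15-30 min at room temperature.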
gsp agonist – gsp mutant agonism; gsp mutant cells, cAMP HTRF, 30 min; Potency, µM (series often up to 76.9 µM), actives largely listed as activators; 0.13% of 340,000 active; active means well fitted activation curve with a large enough effect; inconclusive means small, poorly fitted or top-dose-only effect, or another doubt; inactive means no such curve, though single readings can be large or run the other way; cell line not stated here;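 further: phosphodiesterase inhibitor Ro 20-1724 added with compounds to block cAMP breakdown; nearly all actives have a fitted effect of over 60% in size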
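Cells stably selected in G418 were plated at 2000/well, grown 16-24 hr, then given compounds in DMSO with the PDE inhibitor […] (300 uM solution added) for 30 min at 37C; cAMP was read by HTRF.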
gsp antag – antagonizes gsp, the McCune-Albright syndrome mutation. AID 624288. Potency, µM (doses to about 76.9 µM), hits mostly inhibitors. 0.4% of 340,000 active. gsp-mutant cells, cAMP HTRF, 30 min; calls by dose curve; cell line not stated here;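 further: intracellular cAMP measured with PDE inhibitor Ro 20-1724 present during compound exposure; nearly all actives have a fitted effect of over 65% in size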
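Measurement of cellular cAMP by homogeneous time-resolved fluorescence following a 30 min compound exposure at 37C. The PDE inhibitor […] was present throughout; the assay buffer was DPBS with 0.05% BSA and 0.005% Tween 20.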
RXFP1 agonist – RXFP1 (human) receptor agonism. HEK293T-RXFP1 cAMP TR-FRET, 30 min; response scale: percent of porcine relaxin response, buffer zero. Q9HBX9. 0.3% of 370,000 active. Potency, µM (series often up to 57.5 µM), usual class: activators; active means well fitted activation curve with a large enough effect; inconclusive means small, poorly fitted or top-dose-only effect; further: nearly all actives have a fitted effect of over 60% in size
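Agonist response is measured as cAMP accumulation in an RXFP1-transfected HEK293T line under PDE4 inhibition. Values are scaled between buffer-only and 29 nM porcine relaxin, and EC50s come from standard Hill equation fits.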
FBPA coupling cs – inhibits coupling enzyme system, counter-screen for aldolase hits; activity change, negative = inhibition, % at 58.2 µM, hits read low; AID 2472; coupling enzyme system counterscreen, AmpLite Red fluorescence; 0.67% of 290,000 active; in the data active means activity change below about -30%
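Coupling enzymes only (glyceraldehyde-3-phosphate) + compound, at 57.5 uM final, 10 min RT; add substrate/coupling/AmpLite Red mix, 20 min RT; fluorescence ex 525/em 598 nm. Actives flag coupling-system interference.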
A number is an active result; - = inactive; ? = inconclusive; . = not tested or not shown; ! = a repeat was not active; [ ] = another dose, or the depositor's remark. This is a sample that favours compounds with a hit; in the whole collection about 1.6% have one here.

SMILES | RXFP1 antagonist | Giardia killer | gsp agonist | gsp antag | RXFP1 agonist | FBPA coupling cs
C[C@@H]1CC2=CC(=O)CC[C@@H]2[C@H]2CC[C@@]3(C)[C@@H](CC[C@]3(C)O)[C@@H]21 | - | . | . | . | . | .
O=C1CC(N2CCC(n3c(=O)[nH]c4ccccc43)CC2)C(=O)N1c1ccc(F)cc1 (stereo not drawn) | - | - | - | - | - | -
COCCNC(=O)c1c(NC(=O)c2ccc(Br)o2)n(Cc2ccccc2)c2nc3ccccc3nc12 | - | - | - | - | - | -43.8
CCCCc1ccc(C(=O)O)nc1 | . | - | . | - | - | -67.4!
O=C(Cn1c(=S)[nH]c2ccccc2c1=O)N1CCC2(CC1)OCCO2 | - | - | - | - | - | -
O=c1[nH]c(=S)n(C2CC2)c(O)c1C=NCc1ccc(F)cc1 | - | - | - | - | 25µM | -
CCNC(=O)[C@H]1O[C@@H](n2cnc3c(N)ncnc32)[C@H](O)[C@@H]1O | . | - | . | - | 1.26µM | -
COCCNC(=O)c1c(N)n(CCC(C)C)c2nc3ccccc3nc12 | - | - | - | - | - | -36.0
Nc1c(C(=O)NC2CCCC2)c2nc3ccccc3nc2n1CC1CCCO1 (stereo not drawn) | - | - | -[15.4 µM] | - | - | -46
Cc1cccc(N2C(=O)NC(=O)/C(=C/c3ccc([N+](=O)[O-])o3)C2=O)c1 | - | - | - | - | - | -35.9
CN1CCN(c2ncnc3ccc(Br)cc23)CC1 | - | - | ? | - | - | -
O=c1[nH]c2cc(Cl)ccc2n1C1CCNCC1 | - | . | . | . | . | .
COc1ccc2c(c[n+](C)c3c4cc5c(cc4ccc23)OCO5)c1OC | . | . | . | . | . | -39.0!
C[C@H]1[C@@H]2Cc3ccc(O)cc3[C@]1(C)CCN2C | - | . | . | . | . | .
CC(=O)c1ccc2c(c1)C1C(Cl)C(Sc3ccccc3[N+](=O)[O-])CC1C(c1ccccc1)N2 (stereo not drawn) | -81 | - | - | ? | - | -
O=C1C(=O)c2ccccc2-c2ccccc21 | . | ? | . | 18µM | - | -82
O=C1Nc2ccccc2C1Cc1nc2ccccc2c(=O)n1-c1ccccc1 (stereo not drawn) | - | - | - | - | - | -
CC(C)Oc1cccc(NC(=O)c2ccccc2C(F)(F)F)c1 | - | . | . | . | . | .
CNc1cc(Cl)c2nonc2c1[N+](=O)[O-] | -81 | - | -[15.4 µM] | - | - | -
C=CCn1nc(C(=O)N2CCOCC2)cc1-c1sc(NC(=O)c2ccccc2)nc1C | - | . | 22.4µM | . | . | .
ClCCCN1CCN(c2cccc(Cl)c2)CC1 | - | . | . | . | . | .
O=[N+]([O-])c1c(Cl)c(Cl)cc(Cl)c1Cl | - | . | . | . | . | .
COCCCNC(=O)c1c(NC(=O)c2ccco2)n(Cc2ccccc2)c2nc3ccccc3nc12 | - | - | - | - | - | -
O=C(Nc1ncccc1O)c1ccc(S(=O)(=O)NCc2ccco2)cc1 | - | . | - | . | . | .
O=C(CCCCCn1c(=S)[nH]c2ccccc2c1=O)N1CCC2(CC1)OCCO2 | -83 | - | - | - | - | -
SMILES | RXFP1 antagonist | Giardia killer | gsp agonist | gsp antag | RXFP1 agonist | FBPA coupling cs
CC(=O)c1ccc2c(c1)C1C(Cl)C(Sc3ccccc3[N+](=O)[O-])CC1C(c1ccccc1[N+](=O)[O-])N2 (stereo not drawn) | - | - | - | - | - | -
CC1COC2(c3ccccc3Cl)c3cc(Cl)ccc3NC(=O)CN12 (stereo not drawn) | - | . | . | . | . | .
NC1CCCC[C@@H]1N (stereo partly drawn) | . | . | . | . | . | -
O=c1oc2ccccc2c(O)c1C(CC(O)c1ccc(-c2ccc(Br)cc2)cc1)c1ccccc1 (stereo not drawn) | -63.8 | . | . | . | . | .
Cc1ccc(S(=O)(=O)N(C)C[C@H]2Oc3ncc(Br)cc3C(=O)N([C@H](C)CO)C[C@@H]2C)cc1 | - | . | - | . | . | .
COc1ccc(Cc2nccc3cc(OC)c(OC)cc23)cc1OC | - | - | . | - | - | -31.9!
COc1cccc(/C=N/NC(=O)c2c(C)nc3ccc(Br)cn23)c1 | - | - | ? | - | - | -33.1
Cc1ccc(S(=O)(=O)N(C)C[C@@H]2Oc3ncc(Br)cc3C(=O)N([C@H](C)CO)C[C@@H]2C)cc1 | - | . | - | . | . | .
Oc1c(Cl)cccc1Cc1cc(Cl)cc(Cl)c1O | -110 | - | - | - | . | .
C=C(C)C(Cc1c(OC)ccc(C(=O)/C=C/c2ccc(O)cc2)c1O)OO (stereo not drawn) | . | - | . | 25.1µM | . | .
COc1cc(/C=C2\C(=O)NC(=O)N(c3ccccc3)C2=O)cc(OC)c1O | - | - | - | - | - | -33
COc1cccc(CN2CCC(n3nccc3NC(=O)CCOc3ccccc3)CC2)c1O | - | - | - | - | . | .
O=C(CCCCl)c1ccc(F)cc1 | - | . | . | . | . | .
CCCCC/C=C\C/C=C\C/C=C\C/C=C\CCCC(=O)NCc1ccoc1 | . | . | . | . | . | -
CN1C(=O)C(Cc2nc3ccccc3c(=O)n2-c2ccccc2)c2ccccc21 (stereo not drawn) | - | - | - | 35.5µM | - | -
CN(C)CC(C(=O)Cc1ccccc1)c1ccccc1 (stereo not drawn) | -118.4 | - | - | - | . | .
O=C1NC(=O)N(Cc2ccc(F)cc2)C(=O)/C1=C/c1cccs1 | -74.4 | - | -[15.4 µM] | - | - | -
COC(=O)CC1=C(C(=O)OC)C2(C(=O)Nc3c(C)cccc32)C(C#N)=C(N)O1 (stereo not drawn) | - | - | - | - | - | -38
Cc1cccc(N2C(=O)NC(=O)/C(=C\C=C\c3ccco3)C2=O)c1 | -68.0 | - | ? | ? | - | -
CC(C)CCn1c(N)c(C(=O)NCc2cccs2)c2nc3ccccc3nc21 | - | - | - | - | - | -
O=C(O)c1ccc(=O)[nH]c1 | - | . | . | . | . | .
Nc1ccccc1 | - | . | . | . | . | .
CCNC(C)Cc1ccc2c(c1)OCO2 (stereo not drawn) | - | . | . | . | . | .
CN1CCN(c2ccc([N+](=O)[O-])c3no[n+]([O-])c23)CC1 | -87.4 | - | -[15.4 µM] | ? | - | -
CCOC(=O)c1c(/N=C/c2c(O)n(-c3ccccc3F)c(=S)[nH]c2=O)sc2c1CCCC2 | - | - | - | - | - | -49.0
SMILES | RXFP1 antagonist | Giardia killer | gsp agonist | gsp antag | RXFP1 agonist | FBPA coupling cs
O=[N+]([O-])c1ccc(N(CCO)CCO)c2c1no[n+]2[O-] | - | . | - | . | . | .
COc1ccc(OC)c(N2C(=O)NC(=O)/C(=C/c3ccc([N+](=O)[O-])s3)C2=O)c1 | - | - | -[15.4 µM] | ? | - | -33.4
Cc1ccc(N2C(=O)NC(=O)/C(=C\C=C\c3ccco3)C2=O)cc1 | - | - | - | ? | - | -
CN(CCc1ccc(Cl)c(Cl)c1)[C@H]1CCCC[C@H]1N1CCCC1 | . | . | . | . | . | -
Nc1ccc(C2(c3ccc(N)cc3)c3ccccc3-c3ccccc32)cc1 | -80 | - | -[15.4 µM] | - | - | -
CCN1C(=O)/C(=C\c2ccc([N+](=O)[O-])s2)C(=O)NC1=S | . | . | . | . | - | -40.4
C=CCN1C(=O)/C(=C/c2ccc(Br)s2)C(=O)NC1=S | - | - | - | ? | - | -

Screening data from PubChem BioAssay.
